Where “and” joins values, the source holds several entries; their conditions need not be identical. Identical values can stand only once. Like-named read-outs stand apart in the source and are kept apart here.
Experiments:
SgK110 = settings: concentration: 1 μM, replicates: in singlicate; n = 1
TAK1 = system: T1, TAK1; settings: concentration: 1 μM, replicates: in singlicate, n = 1
T1 construct: gene MAP3K7

TAOK1 = settings: concentration: 1 μM, replicates: in singlicate; n = 1
TAOK2 = settings: concentration: 1 μM, replicates: in singlicate, n = 1
TAOK3 = settings: concentration: 1 μM, replicates: in singlicate, n = 1
TBK1 = settings: concentration: 1 μM, replicates: in singlicate, n = 1
TEC = settings: concentration: 1 μM, replicates: in singlicate; n = 1
TESK1 = settings: concentration: 1 μM, replicates: in singlicate, n = 1
TGFBR1 = settings: concentration: 1 μM, replicates: in singlicate, n = 1
TGFBR2 = settings: concentration: 1 μM, replicates: in singlicate; n = 1
TIE1 = settings: concentration: 1 μM, replicates: in singlicate; n = 1
TIE2 = system: T2, TIE2; settings: concentration: 1 μM, replicates: in singlicate, n = 1
T2 construct: gene TEK

TLK1 = settings: concentration: 1 μM, replicates: in singlicate, n = 1
TLK2 = settings: concentration: 1 μM, replicates: in singlicate, n = 1
TNIK = settings: concentration: 1 μM, replicates: in singlicate, n = 1
TNK1 = settings: concentration: 1 μM, replicates: in singlicate, n = 1
TNK2 = settings: concentration: 1 μM, replicates: in singlicate; n = 1
TNNI3K = settings: concentration: 1 μM, replicates: in singlicate, n = 1
TRKA = system: T3, TRKA; settings: concentration: 1 μM, replicates: in singlicate, n = 1
T3 construct: gene NTRK1

TRKB = settings: concentration: 1 μM, replicates: in singlicate, n = 1
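Further: KINOMEscan kinase panel screen.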

Nc1nc(-c2cccnc2)c(-c2ccnc3ccccc23)s1 [GW684083]
%Inh (SgK110): 48% | %Inh (TAK1): 1% | %Inh (TAOK1): 0% | %Inh (TAOK2): 0% | %Inh (TAOK3): 0% | %Inh (TBK1): 2% | %Inh (TEC): 0% | %Inh (TESK1): 0% | %Inh (TGFBR1): 5% | %Inh (TGFBR2): 14% | %Inh (TIE1): 6% | %Inh (TIE2): 0% | %Inh (TLK1): 0% | %Inh (TLK2): 0% | %Inh (TNIK): 81% | %Inh (TNK1): 0% | %Inh (TNK2): 18% | %Inh (TNNI3K): 0% | %Inh (TRKA): 59% | %Inh (TRKB): 39%

COc1ccc(-c2nc3n(c2-c2ccncc2)CCC3)cc1 [SKF-104493]
%Inh (SgK110): 0% | %Inh (TAK1; 1 µM): 0% and 31% | %Inh (TAOK1): 0% | %Inh (TAOK2; 1 µM): 26% and 10% | %Inh (TAOK3; 1 µM): 5% and 0% | %Inh (TBK1; 1 µM): 13% and 17% | %Inh (TEC): 0% | %Inh (TESK1; 1 µM): 1% and 24% | %Inh (TGFBR1; 1 µM): 37% and 31% | %Inh (TGFBR2): 0% | %Inh (TIE1): 0% | %Inh (TIE2; 1 µM): 0% and 2% | %Inh (TLK1; 1 µM): 7% and 0% | %Inh (TLK2; 1 µM): 0% and 24% | %Inh (TNIK; 1 µM): 0% and 11% | %Inh (TNK1; 1 µM): 6% and 0% | %Inh (TNK2): 0% | %Inh (TNNI3K; 1 µM): 25% and 6% | %Inh (TRKA; 1 µM): 0% and 32% | %Inh (TRKB; 1 µM): 13% and 0%

COC(=O)c1cccc(NC(=O)NCCNc2ccnc(Nc3ccc(F)cc3)n2)c1 [GSK1379883]
%Inh (SgK110): 0% | %Inh (TAK1): 0% | %Inh (TAOK1): 0% | %Inh (TAOK2): 0% | %Inh (TAOK3): 0% | %Inh (TBK1): 16% | %Inh (TEC): 0% | %Inh (TESK1): 23% | %Inh (TGFBR1): 13% | %Inh (TGFBR2): 0% | %Inh (TIE1): 0% | %Inh (TIE2): 0% | %Inh (TLK1): 1% | %Inh (TLK2): 0% | %Inh (TNIK): 0% | %Inh (TNK1): 0% | %Inh (TNK2): 14% | %Inh (TNNI3K): 0% | %Inh (TRKA): 19% | %Inh (TRKB): 0%
